The results in this text go back to PubChem BioAssay.

One assay in a line: sensitizers of A549 cells to miR-34 induction, primary screen, imaging, A549 dox-inducible miR-34, nuclei and caspase counts (AID 1347080). Also: test concentration not given here. The note with it: A549 miR-34 inducible, Hoechst nuclei count, 48 h; measured here: relative caspase fold change +Dox/-Dox.
As for `O=C(O)CCC/C=C\C[C@@H]1[C@@H](/C=C/C(F)(F)COc2ccccc2)[C@H](O)C[C@@H]1O`, the fold change was found to be 1.05.
For `CCCCCCCCCCCSCC(=O)O`, the fold change was 1.04.
Still for that read-out and setting: then `CCCCCCCCCCCCCCCCC(=O)NCCO`, with 0.673; and `CCCCC[C@](C)(O)/C=C/[C@@H]1[C@@H](C/C=C\CCCC(=O)O)[C@@H](O)C[C@H]1O`, with 1.48.
Still for that read-out and setting: in the case of `CCCCC(C)(C)[C@H](O)/C=C/[C@H]1C(=O)C[C@H](O)[C@@H]1C/C=C\CCCC(=O)O` it was 0.943.
Same read-out and setting: in the case of `CC(C)c1cc2c(c(O)c1O)C13CCCC(C)(C)C1CC2OC3=O` (stereo not drawn) it was 1.02.
As for `CCCCCCCCCCCCCCCCCC(=O)OCC`, the fold change worked out at 2.18.
Same read-out and setting: then `CC(C)ON(CC(=O)NO)S(=O)(=O)c1ccc(-c2ccccc2)cc1`, with 1.73; and `OCC(O)[C@@H](O)CO` (stereo partly drawn), with 0.896; and `CCCCCCCCCCCCCCCCCCCCCCC(=O)OCC`, with 0.513.
The same measure, in the same setting: in the case of `C/C=C/C[C@@H](C)[C@@H](O)[C@H]1C(=O)N[C@@H](CC)C(=O)N(C)CC(=O)N(C)[C@@H](CC(C)C)C(=O)N[C@@H](C(C)C)C(=O)N(C)[C@@H](CC(C)C)C(=O)N[C@@H](C)C(=O)NC(C)C(=O)N(C)[C@@H](CC(C)C)C(=O)N(C)[C@@H](CC(C)C)C(=O)N(C)[C@@H](C(C)C)C(=O)N1C` (stereo partly drawn) it was 1.6.
Same read-out and setting: in the case of `CCCCC[C@H](O)/C=C/[C@H]1[C@H](O)CC(=O)[C@@H]1C/C=C\CCCC(=O)OCC(O)CO` (stereo partly drawn) it was 0.932.
With `CCCCNC(=O)NS(=O)(=O)c1ccc(CO)cc1`, the fold change stood at 0.775.
On the same count and under the same terms, then `CCCCCC(=O)/C=C/[C@H]1[C@H](O)CC(=O)[C@@H]1CCCCCCC(=O)O`, with 1.35; and `CC(C)CCCC(C)NC(C)C` (stereo not drawn), with 0.874.
The same measure, in the same setting: then `CCC(C)(C)C(=O)C(=O)N1CCCC[C@H]1C(=O)O[C@H](CCc1ccc(OC)c(OC)c1)c1cccc(N)c1`, with 0.49; and `CC(C)OC(=O)CCC/C=C\C[C@@H]1[C@@H](/C=C/[C@H](O)CCc2ccccc2)[C@H](O)C[C@@H]1O`, with 1.74.
On the same count and under the same terms, in the case of `CCCCC[C@@](C)(O)/C=C/[C@H]1C(=O)C[C@H](O)[C@@H]1C/C=C\CCCC(=O)O` it was 1.24; in that of `CCCCCCCCCCCCCCCC(=O)NCCS(=O)(=O)O`, 0.86.
Consider `CC/C(=C\C(=N/O)C(N)=O)C(C)[N+](=O)[O-]` (stereo not drawn), for which the fold change turned out to be 1.1.
On the same count and under the same terms, then `CCCCCCCCCSCCCCCCCC(=O)O`, with 0.653; and `CCCCC[C@H](O)/C=C/[C@@H]1[C@@H](CCCCC(CC(=O)O)OC)[C@@H](O)C[C@H]1O` (stereo partly drawn), with 1.3; and `CCOc1c2c(c(OCC)c3ccccc13)C(=O)N(c1ccc(CC(=O)NS(=O)(=O)c3ccccc3)cc1)C2`, with 1.11.
For `CCCCC/C=C/C/C=C/CCCCCCCC(=O)O`, the fold change came to 0.989.
Same read-out and setting: in the case of `CCCCCCCCCCCCCCCCCCCC(=O)NCCO` it was 0.773.
Still for that read-out and setting: in the case of `O=C(O)CCC/C=C\C[C@@H]1C(=O)C[C@@H](O)[C@@H]1/C=C/[C@@H](O)CCc1ccccc1` it was 0.324; in that of `CC/C=C\C/C=C\C/C=C\CCCCCCCC(=O)NCCO`, 0.865.
The same measure, in the same setting: in the case of `CCCCCCCCCCCCCC(=O)OCC` it was 1.49; in that of `Nc1nc2c([nH]c(=O)n2[C@@H]2O[C@H](CO)[C@@H](O)[C@H]2O)c(=O)[nH]1`, 0.878; in that of `Nc1nc2c([nH]c(=O)n2[C@H]2C[C@H](O)[C@@H](CO)O2)c(=O)[nH]1`, 1.18.
As to `CCCCC[C@H](O)/C=C/[C@H]1CC[C@H](O)[C@@H]1C/C=C\CCCC(=O)O`, the fold change worked out at 1.76.
For the compound `CCCCCCCCCCCCCCCNC(=O)C1CCCCC1`, the fold change turned out to be 0.274.
Regarding `COc1ccc(C[C@H](N)C(=O)N[C@H]2[C@@H](O)[C@H](n3cnc4c(N(C)C)ncnc43)O[C@@H]2O)cc1`, the fold change was found to be 1.17.
On the same count and under the same terms, then `CC(=O)OCOC(c1ccc2ccccc2c1)P(=O)(OCOC(C)=O)OCOC(C)=O` (stereo not drawn), with 0.941.
In the case of `CCCCC/C=C\C/C=C\CCCCCCCC(=O)OC(CO)CO`, the fold change came out at 0.884.
The same measure, in the same setting: in the case of `O=C(NCc1ccc(Cl)c(Cl)c1)O[C@H]1CCc2ccccc21` it was 1.19; in that of `CC/C=C\C/C=C\C/C=C\C/C=C\C/C=C\C/C=C\CCC(=O)NCCO`, 0.411; in that of `O=C(CCCCCc1ccccc1)c1nc2ncccc2o1`, 0.866.
Same read-out and setting: in the case of `CC(C)(O)c1ccccc1CC[C@H](SCC1(CC(=O)O)CC1)c1cccc(/C=C/c2ccc3ccc(Cl)cc3n2)c1` it was 0.195.

Staying with this assay, now noted: A549 miR-34 inducible, Hoechst nuclei count, 48 h; measured here: total cells with miR-34 induction; stronger effect = lower value.
For `O=C(O)CCC/C=C\C[C@@H]1[C@@H](/C=C/C(F)(F)COc2ccccc2)[C@H](O)C[C@@H]1O`, the cell count was 5600.
With `CCCCCCCCCCCSCC(=O)O`, the cell count turned out to be 6160.
Still for that read-out and setting: then `CCCCCCCCCCCCCCCCC(=O)NCCO`, with 6030.
On the same count and under the same terms, then `CCCCC[C@](C)(O)/C=C/[C@@H]1[C@@H](C/C=C\CCCC(=O)O)[C@@H](O)C[C@H]1O`, with 5410; and `CCCCC(C)(C)[C@H](O)/C=C/[C@H]1C(=O)C[C@H](O)[C@@H]1C/C=C\CCCC(=O)O`, with 5440.
On the same count and under the same terms, in the case of `CC(C)c1cc2c(c(O)c1O)C13CCCC(C)(C)C1CC2OC3=O` (stereo not drawn) it was 5390.
For the compound `CCCCCCCCCCCCCCCCCC(=O)OCC`, the cell count was 5760.
On to `CC(C)ON(CC(=O)NO)S(=O)(=O)c1ccc(-c2ccccc2)cc1`, for which the cell count stood at 6160.
As for `OCC(O)[C@@H](O)CO` (stereo partly drawn), the cell count stood at 8910.
Same read-out and setting: in the case of `CCCCCCCCCCCCCCCCCCCCCCC(=O)OCC` it was 4740; in that of `C/C=C/C[C@@H](C)[C@@H](O)[C@H]1C(=O)N[C@@H](CC)C(=O)N(C)CC(=O)N(C)[C@@H](CC(C)C)C(=O)N[C@@H](C(C)C)C(=O)N(C)[C@@H](CC(C)C)C(=O)N[C@@H](C)C(=O)NC(C)C(=O)N(C)[C@@H](CC(C)C)C(=O)N(C)[C@@H](CC(C)C)C(=O)N(C)[C@@H](C(C)C)C(=O)N1C` (stereo partly drawn), 2270; in that of `CCCCC[C@H](O)/C=C/[C@H]1[C@H](O)CC(=O)[C@@H]1C/C=C\CCCC(=O)OCC(O)CO` (stereo partly drawn), 5540.
The same measure, in the same setting: then `CCCCNC(=O)NS(=O)(=O)c1ccc(CO)cc1`, with 5120.
On the same count and under the same terms, then `CCCCCC(=O)/C=C/[C@H]1[C@H](O)CC(=O)[C@@H]1CCCCCCC(=O)O`, with 5840; and `CC(C)CCCC(C)NC(C)C` (stereo not drawn), with 8610; and `CCC(C)(C)C(=O)C(=O)N1CCCC[C@H]1C(=O)O[C@H](CCc1ccc(OC)c(OC)c1)c1cccc(N)c1`, with 4270.
For `CC(C)OC(=O)CCC/C=C\C[C@@H]1[C@@H](/C=C/[C@H](O)CCc2ccccc2)[C@H](O)C[C@@H]1O`, the cell count is 6060.
Take `CCCCC[C@@](C)(O)/C=C/[C@H]1C(=O)C[C@H](O)[C@@H]1C/C=C\CCCC(=O)O`: the cell count was determined as 5370.
Regarding `CCCCCCCCCCCCCCCC(=O)NCCS(=O)(=O)O`, the cell count came out at 6370.
Still for that read-out and setting: then `CC/C(=C\C(=N/O)C(N)=O)C(C)[N+](=O)[O-]` (stereo not drawn), with 6540; and `CCCCCCCCCSCCCCCCCC(=O)O`, with 5310; and `CCCCC[C@H](O)/C=C/[C@@H]1[C@@H](CCCCC(CC(=O)O)OC)[C@@H](O)C[C@H]1O` (stereo partly drawn), with 5980.
Still for that read-out and setting: then `CCOc1c2c(c(OCC)c3ccccc13)C(=O)N(c1ccc(CC(=O)NS(=O)(=O)c3ccccc3)cc1)C2`, with 5560.
On to `CCCCC/C=C/C/C=C/CCCCCCCC(=O)O`, for which the cell count was found to be 6880.
On the same count and under the same terms, in the case of `CCCCCCCCCCCCCCCCCCCC(=O)NCCO` it was 6530.
On the same count and under the same terms, then `O=C(O)CCC/C=C\C[C@@H]1C(=O)C[C@@H](O)[C@@H]1/C=C/[C@@H](O)CCc1ccccc1`, with 5200; and `CC/C=C\C/C=C\C/C=C\CCCCCCCC(=O)NCCO`, with 5950; and `CCCCCCCCCCCCCC(=O)OCC`, with 5310.
Still for that read-out and setting: then `Nc1nc2c([nH]c(=O)n2[C@@H]2O[C@H](CO)[C@@H](O)[C@H]2O)c(=O)[nH]1`, with 5770.
Turning to `Nc1nc2c([nH]c(=O)n2[C@H]2C[C@H](O)[C@@H](CO)O2)c(=O)[nH]1`, the cell count is 4960.
The same measure, in the same setting: in the case of `CCCCC[C@H](O)/C=C/[C@H]1CC[C@H](O)[C@@H]1C/C=C\CCCC(=O)O` it was 6120; in that of `CCCCCCCCCCCCCCCNC(=O)C1CCCCC1`, 6830.
On the same count and under the same terms, then `COc1ccc(C[C@H](N)C(=O)N[C@H]2[C@@H](O)[C@H](n3cnc4c(N(C)C)ncnc43)O[C@@H]2O)cc1`, with 1130; and `CC(=O)OCOC(c1ccc2ccccc2c1)P(=O)(OCOC(C)=O)OCOC(C)=O` (stereo not drawn), with 3180; and `CCCCC/C=C\C/C=C\CCCCCCCC(=O)OC(CO)CO`, with 5470.
Still for that read-out and setting: then `O=C(NCc1ccc(Cl)c(Cl)c1)O[C@H]1CCc2ccccc21`, with 5770; and `CC/C=C\C/C=C\C/C=C\C/C=C\C/C=C\C/C=C\CCC(=O)NCCO`, with 5920; and `O=C(CCCCCc1ccccc1)c1nc2ncccc2o1`, with 5480.
Consider `CC(C)(O)c1ccccc1CC[C@H](SCC1(CC(=O)O)CC1)c1cccc(/C=C/c2ccc3ccc(Cl)cc3n2)c1`, for which the cell count amounted to 5500.
